Out of some 5,500 compounds screened, about 2,000 (36%) were called active. Roughly 18% stayed inconclusive and do not appear here. No stated cut-off is given here; in the data, active means normalized growth mostly below about 0.91 (no sharp cut-off); inconclusive means no clear call, values can overlap the other calls; inactive means mostly above about 0.92. Some of the results follow.
Assay: chemical genetic growth profiling, strain panel (AID 1159580);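 further: tested at 20 µM; growth read once vehicle control cultures reached saturation at 30 °C; 1 = growth at the plate median or of vehicle wells; lower values mean less growth of the strain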
Settings: S. cerevisiae deletion strains, growth OD
[1] = locus YAR019C, strain CDC15, active compounds read low
[2] = locus YBL105C, strain PKC1, active compounds read low
[3] = locus YBR135W, strain CKS1, active compounds read low
[4] = locus YBR136W, strain MEC1, active compounds read low
[5] = locus YBR160W, strain CDC28, active compounds read low
[6] = locus YDL017W, strain CDC7, active compounds read low
[7] = locus YDL028C, strain MPS1, active compounds read low
[8] = locus YDL101C, strain DUN1, active compounds read low
[9] = locus YDL108W, strain KIN28, active compounds read low
[10] = locus YDL132W, strain cdc53, active compounds read low
[11] = locus YDL214C, strain PRR2, active compounds read low
[12] = locus YDR052C, strain DBF4, active compounds read low
[13] = locus YDR054C, strain cdc34, active compounds read low
[14] = locus YDR226W, strain ADK1, active compounds read low
[15] = locus YDR477W, strain SNF1, active compounds read low
[16] = locus YER123W, strain YCK3, active compounds read low
[17] = locus YER133W, strain GLC7, active compounds read low
[18] = locus YFL009W, strain cdc4, active compounds read low
[19] = locus YFL029C, strain CAK1, active compounds read low
[20] = locus YFR003C, strain YPI1, active compounds read low
[21] = locus YFR019W, strain FAB1, active compounds read low
[22] = locus YFR028C, strain CDC14, active compounds read low
[23] = locus YGR040W, strain KSS1, active compounds read low
[24] = locus YGR052W, strain FMP48, active compounds read low
[25] = locus YGR092W, strain DBF2, active compounds read low
[26] = locus YHR030C, strain SLT2, active compounds read low
[27] = locus YHR079C, strain IRE1, active compounds read low
[28] = locus YHR082C, strain KSP1, active compounds read low
[29] = locus YHR205W, strain SCH9, active compounds read low
[30] = locus YIL147C, strain SLN1, active compounds read low
[31] = locus YJL095W, strain BCK1, active compounds read low
[32] = locus YJL128C, strain PBS2, active compounds read low
[33] = locus YJL157C, strain FAR1, active compounds read low
[34] = locus YJR016C, strain ILV3, active compounds read low
[35] = locus YJR066W, strain TOR1 (second series), active compounds read low
[36] = locus YJR066W, strain TOR1, active compounds read low
[37] = locus YKL048C, strain ELM1, active compounds read low
[38] = locus YKL067W, strain YNK1, active compounds read low
[39] = locus YKL101W, strain HSL1, active compounds read low
[40] = locus YKL193C, strain SDS22, active compounds read low
[41] = locus YKL203C, strain TOR2, active compounds read low
[42] = locus YLR113W, strain HOG1, active compounds read low
[43] = locus YLR133W, strain CKI1, active compounds read low
[44] = locus YLR403W, strain SFP1, active compounds read low
[45] = locus YML070W, strain DAK1, active compounds read low
[46] = locus YMR001C, strain CDC5, active compounds read low
[47] = locus YMR205C, strain PFK2 (second series), active compounds read low
[48] = locus YMR277W, strain FCP1, active compounds read low
[49] = locus YNL006W, strain LST8, active compounds read low
[50] = locus YNL020C, strain ARK1, active compounds read low
[51] = locus YNL161W, strain CBK1, active compounds read low
[52] = locus YNL183C, strain NPR1, active compounds read low
[53] = locus YNL207W, strain RIO2, active compounds read low
[54] = locus YNL222W, strain SSU72, active compounds read low
[55] = locus YNL307C, strain MCK1 (second series), active compounds read low
[56] = locus YOL078W, strain AVO1, active compounds read low
[57] = locus YOL136C, strain PFK27, active compounds read low
[58] = locus YOR061W, strain CKA2, active compounds read low
[59] = locus YOR119C, strain RIO1, active compounds read low
[60] = locus YOR231W, strain MKK1, active compounds read low
[61] = locus YOR329C, strain SCD5, active compounds read low
[62] = locus YPL031C, strain PHO85, active compounds read low
[63] = locus YPL153C, strain RAD53, active compounds read low
[64] = locus YPL204W, strain HRR25, active compounds read low
[65] = locus YPL209C, strain IPL1, active compounds read low
[66] = locus YPL256C, strain CLN2, active compounds read low
[67] = locus YPR025C, strain CCL1, active compounds read low
[68] = locus YPR106W, strain ISR1, active compounds read low
[69] = locus YPR111W, strain DBF20, active compounds read low
[70] = strain NNK1, active compounds read low
[71] = strain TSCII, active compounds read low

Measured: normalized growth

CNC(=O)n1nc(C)c(Cc2csc3ccc(Cl)cc23)c1C
active: [66] 0.855
inactive: [1] 0.995 | [2] 0.998 | [3] 0.984 | [4] 0.997 | [5] 0.991 | [6] 0.994 | [7] 0.997 | [8] 1.01 | [9] 0.993 | [10] 1 | [11] 0.943 | [12] 1 | [13] 0.99 | [14] 0.99 | [15] 0.976 | [16] 0.906 | [17] 0.959 | [18] 0.999 | [19] 0.993 | [20] 0.993 | [21] 0.928 | [22] 0.978 | [23] 0.95 | [24] 0.989 | [25] 0.949 | [26] 0.935 | [27] 0.893 | [28] 0.936 | [29] 0.921 | [30] 0.993 | [31] 0.94 | [32] 0.934 | [33] 0.961 | [34] 0.994 | [35] 0.931 | [36] 1.02 | [37] 0.983 | [38] 0.91 | [39] 0.951 | [40] 0.991 | [41] 0.996 | [42] 0.902 | [43] 0.937 | [44] 0.942 | [45] 0.917 | [46] 0.988 | [47] 0.933 | [48] 0.988 | [49] 0.988 | [50] 0.934 | [51] 0.993 | [52] 0.896 | [53] 0.993 | [54] 0.992 | [55] 0.925 | [56] 0.991 | [57] 0.926 | [58] 0.957 | [59] 1.03 | [60] 0.894 | [61] 0.997 | [62] 0.966 | [63] 0.936 | [64] 0.926 | [65] 0.993 | [67] 0.998 | [68] 0.999 | [69] 0.979 | [70] 0.991 | [71] 0.989

NNC(=O)c1csc(Cc2c(Cl)sc3ccc(Cl)cc23)n1
inactive: [1] 0.979 | [2] 0.983 | [3] 1 | [4] 0.993 | [5] 0.996 | [6] 0.985 | [7] 0.996 | [8] 0.985 | [9] 1 | [10] 0.975 | [11] 1.02 | [12] 0.986 | [13] 0.968 | [14] 0.996 | [15] 0.979 | [16] 1.01 | [17] 0.979 | [18] 0.991 | [19] 0.971 | [20] 0.994 | [21] 0.992 | [22] 0.994 | [23] 0.988 | [24] 1.11 | [25] 0.969 | [26] 1 | [27] 0.977 | [28] 1.04 | [29] 1.01 | [30] 0.99 | [31] 0.994 | [32] 0.998 | [33] 0.994 | [34] 0.981 | [35] 0.983 | [36] 1.05 | [37] 1 | [38] 1 | [39] 1.02 | [40] 0.983 | [41] 1.04 | [42] 1.07 | [43] 1 | [44] 0.978 | [45] 1.01 | [46] 0.989 | [47] 1.01 | [48] 0.981 | [49] 0.998 | [50] 0.999 | [51] 0.983 | [52] 1.03 | [53] 0.983 | [54] 0.986 | [55] 1.01 | [56] 0.976 | [57] 1 | [58] 1.01 | [59] 1.07 | [60] 0.986 | [61] 0.99 | [62] 0.984 | [63] 0.974 | [64] 0.971 | [65] 0.984 | [66] 1.03 | [67] 0.995 | [68] 0.998 | [69] 0.992 | [70] 0.984 | [71] 0.982

COc1ccc(C(=O)NCc2csc3ccc(Cl)cc23)cc1OC
inactive: [1] 0.971 | [2] 0.97 | [3] 0.985 | [4] 0.975 | [5] 0.975 | [6] 0.982 | [7] 0.986 | [8] 0.973 | [9] 0.981 | [10] 0.979 | [11] 0.986 | [12] 0.971 | [13] 0.955 | [14] 0.975 | [15] 0.982 | [16] 0.977 | [17] 0.978 | [18] 0.97 | [19] 0.974 | [20] 0.977 | [21] 1 | [22] 0.977 | [23] 0.994 | [24] 1.05 | [25] 0.981 | [26] 1.03 | [27] 1.01 | [28] 1.05 | [29] 0.972 | [30] 0.975 | [31] 1.05 | [32] 0.92 | [33] 0.988 | [34] 0.975 | [35] 1.01 | [36] 1.07 | [37] 0.98 | [38] 0.987 | [39] 0.994 | [40] 0.977 | [41] 1.05 | [42] 0.92 | [43] 0.976 | [44] 0.994 | [45] 0.983 | [46] 0.979 | [47] 0.986 | [48] 0.973 | [49] 0.983 | [50] 0.985 | [51] 0.975 | [52] 0.999 | [53] 0.962 | [54] 0.972 | [55] 0.972 | [56] 0.977 | [57] 0.98 | [58] 1 | [59] 1.05 | [60] 0.983 | [61] 0.975 | [62] 0.994 | [63] 0.995 | [64] 0.974 | [65] 0.972 | [66] 0.947 | [67] 0.976 | [68] 0.966 | [69] 0.954 | [70] 0.97 | [71] 0.984
